# Test results from the supplement of paper PMC8728848.
# The full list was thinned out, with the strongest signals kept by preference.
# What was measured:
# Assay in all cases: glycan array binding signal (z-score within array); higher = stronger binding
# Settings in all cases: glycan notation: IUPAC condensed, linker removed
# [1] = target: Fuc(a1-2)[Gal(a1-3)]Gal(b1-4)Glc
# Method in brief: (§1)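 From the Consortium for Functional Glycomics database, 3228 arrays were curated, keeping only those whose protein sequence was available. Binding is given as a within-array Z-score averaged across arrays sharing a protein sequence and across linkers. Negative Z-scores can be read as non-binding.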
# [2] = target: Fuc(a1-2)[Gal(a1-3)]Gal(b1-4)GlcNAc
# Method in brief: as §1
# [3] = target: Fuc(a1-2)[Gal(a1-3)]Gal(b1-4)GlcNAc(b1-2)Man(a1-3)[Fuc(a1-2)[Gal(a1-3)]Gal(b1-4)GlcNAc(b1-2)Man(a1-6)]Man(b1-4)GlcNAc(b1-4)GlcNAc
# Method in brief: as §1
# [4] = target: Fuc(a1-2)[GalNAc(a1-3)]Gal(b1-3)GlcNAc(b1-2)Man(a1-3)[Fuc(a1-2)[GalNAc(a1-3)]Gal(b1-3)GlcNAc(b1-2)Man(a1-6)]Man(b1-4)GlcNAc(b1-4)GlcNAc
# Method in brief: as §1
# [5] = target: Fuc(a1-2)[GalNAc(b1-3)]Gal
# Method in brief: as §1
# [6] = target: Fuc(a1-3)[Gal(b1-4)]GlcNAc
# Method in brief: as §1
# [7] = target: Fuc(a1-3)[Gal3S(b1-4)]GlcNAc6S
# Method in brief: as §1
# Gal(a1-3)Gal(b1-3)GlcNAc = target: Gal(a1-3)Gal(b1-3)GlcNAc
# Method in brief: as §1
# Gal(a1-4)Gal(b1-4)Glc = target: Gal(a1-4)Gal(b1-4)Glc
# Method in brief: as §1
# Gal(a1-6)Glc = target: Gal(a1-6)Glc
# Method in brief: as §1
# [8] = target: Gal(b1-3)Gal(b1-4)GlcNAc(b1-2)Man(a1-3)[Gal(b1-3)Gal(b1-4)GlcNAc(b1-2)Man(a1-6)]Man(b1-4)GlcNAc(b1-4)GlcNAc
# Method in brief: as §1
# [9] = target: Gal(b1-3)GalNAc(b1-4)Gal(b1-4)Glc
# Method in brief: as §1
# [10] = target: Gal(b1-3)GalNAc(b1-4)[Neu5Ac(a2-3)]Gal(b1-4)Glc
# Method in brief: as §1
# [11] = target: Gal(b1-3)GlcNAc(b1-2)Man(a1-3)[Gal(b1-3)GlcNAc(b1-2)Man(a1-6)]Man(b1-4)GlcNAc(b1-4)GlcNAc
# Method in brief: as §1
# [12] = target: Gal(b1-3)GlcNAc(b1-3)Gal(b1-3)GlcNAc
# Method in brief: as §1
# [13] = target: Gal(b1-3)GlcNAc(b1-3)Gal(b1-4)[Fuc(a1-3)]GlcNAc(b1-6)[Gal(b1-3)GlcNAc(b1-3)]Gal(b1-4)Glc
# Method in brief: as §1
# Gal(b1-4)Glc = target: Gal(b1-4)Glc
# Method in brief: as §1
# [14] = target: Gal(b1-4)GlcNAc(b1-2)[Gal(b1-4)GlcNAc(b1-4)]Man(a1-3)[Gal(b1-4)GlcNAc(b1-2)Man(a1-6)]Man(b1-4)GlcNAc(b1-4)GlcNAc
# Method in brief: as §1
# [15] = target: Gal(b1-4)GlcNAc(b1-3)[Gal(b1-4)GlcNAc(b1-6)]GalNAc
# Method in brief: as §1
# [16] = target: Gal(b1-4)GlcNAc(b1-6)[Gal(b1-3)]GalNAc
# Method in brief: as §1
# [17] = target: Gal3S(b1-4)[Fuc(a1-3)]Glc
# Method in brief: as §1
# [18] = target: GalNAc(a1-3)GalNAc(a1-3)Gal(a1-4)Gal(b1-4)GlcNAc
# Method in brief: as §1
# [19] = target: GalNAc(b1-3)Gal(a1-6)Gal(b1-4)Glc
# Method in brief: as §1
# Glc(b1-6)Glc = target: Glc(b1-6)Glc
# Method in brief: as §1
# [20] = target: GlcNAc(a1-4)Gal(b1-4)GalNAc
# Method in brief: as §1
# [21] = target: GlcNAc(a1-4)Gal(b1-4)GlcNAc(b1-3)Gal(b1-4)[Fuc(a1-3)]GlcNAc(b1-3)Gal(b1-4)[Fuc(a1-3)]GlcNAc
# Method in brief: as §1
# Man(a1-6)Man = target: Man(a1-6)Man
# Method in brief: as §1
# Man(b1-4)GlcNAc = target: Man(b1-4)GlcNAc
# Method in brief: as §1
# [22] = target: Neu5Ac(a2-3)Gal(b1-3)GlcNAc(b1-3)GalNAc
# Method in brief: as §1
# [23] = target: Neu5Ac(a2-3)Gal(b1-4)[Fuc(a1-3)]GlcNAc(b1-3)Gal(b1-4)[Fuc(a1-3)]GlcNAc(b1-3)Gal(b1-4)[Fuc(a1-3)]GlcNAc
# Method in brief: as §1
# [24] = target: Neu5Ac(a2-6)Gal(b1-4)GlcNAc(b1-2)Man(a1-3)[Gal(b1-4)GlcNAc(b1-2)Man(a1-6)]Man(b1-4)GlcNAc(b1-4)GlcNAc
# Method in brief: as §1
# [25] = target: Neu5Ac(a2-6)Gal(b1-4)GlcNAc(b1-2)Man(a1-6)Man(b1-4)GlcNAc(b1-4)GlcNAc
# Method in brief: as §1
# [26] = target: Neu5Ac(a2-6)Gal(b1-4)GlcNAc(b1-2)Man(a1-6)[GlcNAc(b1-2)Man(a1-3)]Man(b1-4)GlcNAc(b1-4)GlcNAc
# Method in brief: as §1
# [27] = target: Neu5Ac(a2-8)Neu5Ac(a2-8)Neu5Ac(a2-3)Gal(b1-4)Glc
# Method in brief: as §1
# [28] = target: Neu5Ac(a2-8)Neu5Ac(a2-8)Neu5Ac(a2-3)[GalNAc(b1-4)]Gal(b1-4)Glc
# Method in brief: as §1
# [29] = target: Neu5Gc(a2-3)Gal(b1-3)GlcNAc
# Method in brief: as §1
binder,measurement,setting,value
"SspB (Streptococcus gordonii), P16952 (protein) MKNKKEVYGFRKSKVAKTLCGAVLGTALIAFADKAVFADEVTETTSTSTVEVATTGNPATNLPEAQGEMSQVAKESQAKAGSKESALPVEVSSADLDKAVADAKSAGVKVVQDETKDKGTATTATDNAQKQDEIKSDYAKQAEEIKTTTEAYKKEVAAHQAETDKINAENKAADDKYQKDLKSHQEEVEKINTANATAKAEYEAKLAQYQKDLATVKKANEDSQQDYQNKLSAYQTELARVQKANAEAKEAYEKAVKENTAKNEALKVENEAIKQRNETAKATYEAAMKQYEADLAAIKKANEDNDADYQAKLAAYQTELARVQKANAEAKEAYDKAVKENTAKNTAIQAENEAIKQRNETAKATYDAAVKKYEADLAAVKQANATNEADYQAKLAAYQTELARVQKANADAKATYEKAVEDNKAKNAAIKAENEEIKQRNAVAKTDYEAKLAKYEADLAKYKKEFAAYTAALAEAESKKKQDGYLSEPRSQSLNFKSEPNAIRTIDSSVHQYGQQELDALVKSWGISPTNPDRKKSRAYSYFNAINSNNTYAKLVLEKDKPVDVTYTGLKNSSFNGKKISKVVYTYTLKETGFNDGTKMTMFASSDPTVTAWYNDYFTSTNINVKVKFYDEEGQLMNLTGGLVNFSSLNRGNGSGAIDKDAIESVRNFNGRYIPISGSSIKIHENNSAYADSSNAEKSLGARWNTSEWDTTSSPNNWYGAIVGEITQSEISFNMASSKSGNIWFAFNSNINAIGVPTKPVAPTAPTQPMYETEKPLEPAPVAPSYENEPTPPVKTPDQPEPSKPEEPTYETEKPLEPAPVAPSYENEPTPPVKTPDQPEPSKPEEPNYETEKPLEPAPVAPSYENEPTPPVKIPDQPEPSKPEEPTYDPLPTPPLAPTPKQLPTPPVVPTVHFHYSSLLAQPQINKEIKNEDGVDIDRTLVAKQSIVKFELKTEALTAGRPKTTSFVLVDPLPTGYKFDLDATKAASTGFDTTYDEASHTVTFKATDETLATYNADLTKPVETLHPTVVGRVLNDGATYTNNFTLTVNDAYGIKSNVVRVTTPGKPNDPDNPNNNYIKPTKVNKNKEGLNIDGKEVLAGSTNYYELTWDLDQYKGDKSSKEAIQNGFYYVDDYPEEALDVRPDLVKVADEKGNQVSGVSVQQYDSLEAAPKKVQDLLKKANITVKGAFQLFSADNPEEFYKQYVATGTSLVITDPMTVKSEFGKTGGKYENKAYQIDFGNGYATEVVVNNVPKITPKKDVTVSLDPTSENLDGQTVQLYQTFNYRLIGGLIPQNHSEELEDYSFVDDYDQAGDQYTGNYKTFSSLNLTMKDGSVIKAGTDLTSQTTAETDATNGIVTVRFKEDFLQKISLDSPFQAETYLQMRRIAIGTFENTYVNTVNKVAYASNTVRTTTPIPRTPDKPTPIPTPKPKDPDKPETPKEPKVPSPKVEDPSAPIPVSVGKELTTLPKTGTNDATYMPYLGLAALVGFLGLGLAKRKED",glycan array binding signal (z-score),[1],0.486
same,glycan array binding signal (z-score),[2],0.017
same,glycan array binding signal (z-score),[3],2.31
same,glycan array binding signal (z-score),[4],-0.556
same,glycan array binding signal (z-score),[5],0.761
same,glycan array binding signal (z-score),[6],-0.041
same,glycan array binding signal (z-score),[7],0.242
same,glycan array binding signal (z-score),Gal(a1-3)Gal(b1-3)GlcNAc,-0.597
same,glycan array binding signal (z-score),Gal(a1-4)Gal(b1-4)Glc,-1.22
same,glycan array binding signal (z-score),Gal(a1-6)Glc,0.072
same,glycan array binding signal (z-score),[8],-0.672
same,glycan array binding signal (z-score),[9],1.1
same,glycan array binding signal (z-score),[10],-1.62
same,glycan array binding signal (z-score),[11],0.616
same,glycan array binding signal (z-score),[12],-0.283
same,glycan array binding signal (z-score),[13],1.07
same,glycan array binding signal (z-score),Gal(b1-4)Glc,-0.34
same,glycan array binding signal (z-score),[14],1.08
same,glycan array binding signal (z-score),[15],5.73
same,glycan array binding signal (z-score),[16],-1.35
same,glycan array binding signal (z-score),[17],0.344
same,glycan array binding signal (z-score),[18],0.985
same,glycan array binding signal (z-score),[19],-0.859
same,glycan array binding signal (z-score),Glc(b1-6)Glc,-1.1
same,glycan array binding signal (z-score),[20],-0.557
same,glycan array binding signal (z-score),[21],3.03
same,glycan array binding signal (z-score),Man(a1-6)Man,2.65
same,glycan array binding signal (z-score),Man(b1-4)GlcNAc,-0.696
same,glycan array binding signal (z-score),[22],0.045
same,glycan array binding signal (z-score),[23],0.022
same,glycan array binding signal (z-score),[24],3.2
same,glycan array binding signal (z-score),[25],1.36
same,glycan array binding signal (z-score),[26],0.081
same,glycan array binding signal (z-score),[27],2.25
same,glycan array binding signal (z-score),[28],2.4
same,glycan array binding signal (z-score),[29],0.179
